The text below walks through data of PubChem BioAssay (EPA / NIEHS).

A word on the AC50: it is the midpoint of the concentration-response curve, whichever way the signal moves.

The target in assay [1] is Hepatocyte nuclear factor 3-beta (Homo sapiens) (UniProt Q9Y261). The experiment in a line: ATG_FoxA2_CIS: Attagene CIS-FACTORIAL HepG2 Assay for human Forkhead box A2 (FOXA2) (AID 2282942). The conditions noted are these: HepG2 cis-reporter transcription factor activity, 24 h; actives raise or lower the signal. In a few lines:
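Endogenous transcription factor activity was read in HepG2 cells carrying transiently transfected cis-promoter reporter units. After 24 h dosing, reporter mRNA was quantified by RT-PCR and capillary electrophoresis, and values fitted bidirectionally versus DMSO.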

The target in assay [2] is Heat shock factor protein 1 (Homo sapiens) (UniProt Q00613). Description: ATG_HSE_CIS: Attagene CIS-FACTORIAL HepG2 Assay for human Heat Shock Transcription Factor 1 (HSE) (AID 2282953). The conditions noted are these: HepG2 HSE cis-reporter, Attagene RNA transcription; actives raise or lower the signal. In outline:
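HepG2 cells transfected with cis-promoter reporter units sensing endogenous transcription factor activity; reporter mRNA quantified 24 h post-dose by RT-PCR and capillary electrophoresis of 6-FAM-labelled products. Bidirectional fitting against DMSO.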

A short description of assay [3]: ATG_RORE_CIS: Attagene CIS-FACTORIAL HepG2 Assay for human RAR-related Orphan Receptor Element (RORE) (AID 2282959). The note with it: HepG2 Attagene cis-factorial RORE reporter, mRNA; actives raise or lower the signal. In outline: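 Cells were HepG2 carrying transfected cis-regulated reporter constructs, dosed for 24 hours. Total RNA was reverse-transcribed and reporter cDNA amplified, fluorescently labeled and sized by capillary electrophoresis. Activity was fitted bidirectionally relative to DMSO.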

A short description of assay [4]: ATG_Sox_CIS: Attagene CIS-FACTORIAL HepG2 Assay for human SRY-box transcription factor (SOX) (AID 2282960). The note with it: HepG2 Attagene cis-factorial SOX reporter, mRNA; actives raise or lower the signal. In outline:
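Transient MRTU transfection of HepG2; 24 h compound incubation; TriZol RNA, oligo(dT) RT, PCR, 6-FAM primer extension, HpaI cut, CE. Bidirectional fit, DMSO = baseline.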

For assay [5], the target named is Transcription factor Sp1 (Homo sapiens) (UniProt P08047). Description: ATG_Sp1_CIS: Attagene CIS-FACTORIAL HepG2 Assay for human Specificity Protein 1 (Sp1) (AID 2282961). The note with it: HepG2 Sp1 cis-reporter transcription, actives raise or lower the signal. In outline:
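Endogenous Sp1 activity was gauged in human liver HepG2 cells bearing transfected reporter units under a cis-regulating promoter. After 24 h dosing, reporter mRNA was quantified by RT-PCR with capillary electrophoresis, and activity fitted bidirectionally versus DMSO.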

Assay [6] is described as follows: ATG_SREBP_CIS: Attagene CIS-FACTORIAL HepG2 Assay for human Sterol Regulatory Element Binding (SREBP) (AID 2282962). The conditions noted are these: HepG2 Attagene cis-factorial SREBP reporter, mRNA; actives raise or lower the signal. In outline:
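In this cis-format assay, HepG2 liver cells express reporters controlled by promoter elements responsive to native transcription factors. Exposure lasts 24 h; reporter mRNA fluorescence from capillary electrophoresis gives the signal, fitted bidirectionally against DMSO.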

The target in assay [7] is Signal transducer and activator of transcription 3 (Homo sapiens) (UniProt P40763). Description: ATG_STAT3_CIS: Attagene CIS-FACTORIAL HepG2 Assay for human Signal Transducer and Activator of Transcription 3 (STAT3) (AID 2282963). The note with it: HepG2, Attagene cis-factorial STAT3 reporter transcription; actives raise or lower the signal. In a few lines: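 Readout: fluorescent reporter mRNA fragments resolved by capillary electrophoresis. Setup: HepG2 transfected with MRTUs reporting endogenous transcription-factor activity, dosed 24 h. Gain or loss of signal fitted bidirectionally against DMSO control.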

The nature of assay [8]: ATG_TA_CIS: Attagene CIS-FACTORIAL HepG2 Assay for human TA Basal Promoter (AID 2282964). The conditions noted are these: HepG2 Attagene CIS-factorial TA basal promoter reporter; actives raise or lower the signal. In outline:
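HepG2 cells transiently transfected with multiple reporter units under cis promoter elements, reporting endogenous transcription factor activity; this endpoint tracks the TA basal promoter as background control. Reporter mRNA after 24 h dosing measured by RT-PCR/capillary electrophoresis; bidirectional fits versus DMSO.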

A short description of assay [9]: ATG_TCF_b_cat_CIS: Attagene CIS-FACTORIAL HepG2 Assay for human T-Cell-Factor with beta-catenin (TCF/b-cat) (AID 2282965). The conditions noted are these: HepG2 TCF/beta-catenin cis-reporter transcription, actives raise or lower the signal. In a few lines:
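HepG2 cells transiently transfected with cis-promoter-driven multiplexed reporter units; reporter mRNA measured 24 h after dosing by RT-PCR, FAM labelling, HpaI digestion and capillary electrophoresis. Bidirectional fitting relative to DMSO baseline.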

A short description of assay [10]: ATG_TAL_CIS: Attagene CIS-FACTORIAL HepG2 Assay for human TAL Basal Promoter (AID 2282966).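 Further: background control endpoint measuring basal TAL promoter reporter mRNA not a specific factor.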 The note with it: HepG2 Attagene cis-factorial TAL promoter reporter; actives raise or lower the signal. In a few lines:
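Human hepatoma HepG2 cells, transfected with promoter-regulated reporter units, were treated 24 h. Reporter transcript levels, measured through RT-PCR and capillary electrophoresis, were fitted for gain or loss relative to DMSO.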

Assay [11] is described as follows: ATG_VDRE_CIS: Attagene CIS-FACTORIAL HepG2 Assay for human Vitamin D Receptor Element (VDRE) (AID 2282968). The conditions noted are these: HepG2 VDRE cis-reporter transcription, actives raise or lower the signal. In a few lines: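 Transient MRTU transfection of HepG2, 24 h compound exposure. Readout: reporter transcripts via RT-PCR and capillary electrophoresis, fluorescence. Bidirectional fit vs DMSO.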

In assay [12] the target is Transcriptional activator Myb (Homo sapiens) (UniProt P10242). The experiment in a line: ATG_Myb_CIS: Attagene CIS-FACTORIAL HepG2 Assay for human Myeloblastosis (Myb) Proto-Oncogene Transcription Factor (AID 2282986). The conditions noted are these: HepG2 Attagene CIS-FACTORIAL Myb reporter transcription; actives raise or lower the signal. In outline: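 Steps: transfect HepG2 with cis-regulated reporter units; dose with chemical for 24 h; isolate RNA, reverse-transcribe, PCR-amplify and FAM-label reporter sequences; digest with HpaI; resolve by capillary electrophoresis. Activity fitted in both directions relative to DMSO.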

For assay [13], the target named is Nuclear respiratory factor 1 (Homo sapiens) (UniProt Q16656). The experiment in a line: ATG_NRF1_CIS: Attagene CIS-FACTORIAL HepG2 Assay for human Nuclear Respiratory Factor 1 (NRF1) Orphan Gene (AID 2282987). The conditions noted are these: HepG2 NRF1 cis-element reporter, Attagene multiplex; actives raise or lower the signal. In a few lines:
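Fluorescence intensity of labelled reporter cDNA fragments, resolved by capillary electrophoresis, served as readout for NRF1 cis-element activity. Transiently transfected HepG2 cells were dosed for 24 hours; activity in either direction was fitted against DMSO negative control.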

A short description of assay [14]: ATG_NFI_CIS: Attagene CIS-FACTORIAL HepG2 Assay for human Nuclear Factor I (NFI) (AID 2282989). The note with it: HepG2 cis-regulatory reporter, NFI response element transcription; actives raise or lower the signal. In a few lines:
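Endogenous TF activity in HepG2 cells transiently transfected with cis-element-driven multiplexed reporter units, read 24 h after dosing. Reporter mRNA quantified by RT-PCR, 6-FAM labelling, HpaI digestion and capillary electrophoresis; bidirectional fit versus DMSO.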

Assay [15] addresses Myc proto-oncogene protein (Homo sapiens) (UniProt P01106). The experiment in a line: ATG_Myc_CIS: Attagene CIS-FACTORIAL HepG2 Assay for human Myelocytomatosis (Myc) Proto-Oncogene Transcription Factor (AID 2282990). The note with it: HepG2, Attagene cis-reporter transcription factor activity; actives raise or lower the signal. In outline:
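Transiently transfected HepG2 cells bearing cis-promoter reporter units for endogenous transcription factors; 24 h exposure. Reporter mRNA measured by RT-PCR, 6-FAM primer extension, HpaI cut and capillary electrophoresis; bidirectional fit relative to DMSO.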

The nature of assay [16]: ATG_NRF2_ARE_CIS: Attagene CIS-FACTORIAL HepG2 Assay for human Nuclear Factor Erythroid 2 Related Factor 2 (NFR2) response to Antioxidant Response Elements (ARE) (AID 2282992). The conditions noted are these: HepG2 Attagene ARE/NRF2 reporter, transcription factor activity; actives raise or lower the signal. In a few lines:
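Using transiently transfected HepG2 cells exposed for 24 h, reporter mRNA levels were determined by RT-PCR with fluorescent primer extension and capillary electrophoresis, analysed for gain or loss of signal against DMSO.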

Assay [17] can be described thus: ATG_Oct_MLP_CIS: Attagene CIS-FACTORIAL HepG2 Assay for human Octamer-Binding Transcription Factor (Oct) (AID 2282993). The note with it: HepG2 Attagene cis-factorial Oct reporter, mRNA; actives raise or lower the signal. In a few lines: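 HepG2 cells transiently transfected with cis-element-driven reporter transcription units (endogenous TF activity); 24 h compound exposure. Reporter mRNA quantified by RT-PCR, 6-FAM labelling, HpaI digestion and capillary electrophoresis; bidirectional fit versus DMSO baseline.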

The target in assay [18] is Cellular tumor antigen p53 (Homo sapiens) (UniProt P04637). Description: ATG_p53_CIS: Attagene CIS-FACTORIAL HepG2 Assay for human p53 Transcription Factor (AID 2282994). The note with it: HepG2 p53 cis-element reporter, Attagene mRNA; actives raise or lower the signal. In a few lines:
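In HepG2 cells, reporter transcription units under cis-regulatory promoters were transiently introduced. Following 24 h treatment, RNA was processed to labelled, digested cDNA fragments read by capillary electrophoresis; fitting was bidirectional versus DMSO.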

Assay [19] deals with Nuclear receptor subfamily 1 group I member 2 (Homo sapiens) (UniProt O75469). The experiment in a line: ATG_PXR_TRANS: Attagene TRANS-FACTORIAL HepG2 Assay for human Pregnane X Receptor (PXR) (AID 2283008; active means hit-call score of the fitted dose curve at least 0.9, where 1 is the maximum). In a few lines: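 Multiplexed TRANS reporter panel in HepG2; this component tracks PXR-Gal4-driven reporter mRNA after 24 h dosing, measured by RT-PCR with capillary electrophoresis fluorescence, fitted against DMSO.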

Assay [20] is described as follows: ATG_XTT_Cytotoxicity: Cytotoxicity Assessment in the Attagene TRANS-FACTORIAL HepG2 Assay (AID 2283584; active means hit-call score of the fitted dose curve at least 0.9, where 1 is the maximum). In a few lines: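 24 h chemical exposure of reporter-transfected HepG2; XTT signal loss vs DMSO indicates cytotoxicity.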

Records with an inconclusive call do not appear. The source made the active and inactive calls. How the source made its calls, unless noted: active means hit-call score of the fitted dose curve at least 0.9, where 1 is the maximum; inactive means score below 0.9.

Hepatocyte nuclear factor 3-beta (Homo sapiens), sequence (Q9Y261 whole entry, looked up): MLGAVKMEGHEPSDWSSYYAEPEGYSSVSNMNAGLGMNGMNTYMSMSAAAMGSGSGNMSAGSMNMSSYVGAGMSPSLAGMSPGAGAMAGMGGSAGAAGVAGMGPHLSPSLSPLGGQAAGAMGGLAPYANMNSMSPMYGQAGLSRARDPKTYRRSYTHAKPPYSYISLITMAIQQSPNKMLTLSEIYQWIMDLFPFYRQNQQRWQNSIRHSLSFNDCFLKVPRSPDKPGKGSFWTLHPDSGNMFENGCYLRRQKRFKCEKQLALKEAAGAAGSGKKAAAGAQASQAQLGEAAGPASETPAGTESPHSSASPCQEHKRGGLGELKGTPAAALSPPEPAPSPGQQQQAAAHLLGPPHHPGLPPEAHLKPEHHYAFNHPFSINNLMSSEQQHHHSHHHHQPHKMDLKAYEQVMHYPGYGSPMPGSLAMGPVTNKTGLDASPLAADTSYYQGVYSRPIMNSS
Myc proto-oncogene protein (Homo sapiens), sequence (P01106 whole entry, looked up): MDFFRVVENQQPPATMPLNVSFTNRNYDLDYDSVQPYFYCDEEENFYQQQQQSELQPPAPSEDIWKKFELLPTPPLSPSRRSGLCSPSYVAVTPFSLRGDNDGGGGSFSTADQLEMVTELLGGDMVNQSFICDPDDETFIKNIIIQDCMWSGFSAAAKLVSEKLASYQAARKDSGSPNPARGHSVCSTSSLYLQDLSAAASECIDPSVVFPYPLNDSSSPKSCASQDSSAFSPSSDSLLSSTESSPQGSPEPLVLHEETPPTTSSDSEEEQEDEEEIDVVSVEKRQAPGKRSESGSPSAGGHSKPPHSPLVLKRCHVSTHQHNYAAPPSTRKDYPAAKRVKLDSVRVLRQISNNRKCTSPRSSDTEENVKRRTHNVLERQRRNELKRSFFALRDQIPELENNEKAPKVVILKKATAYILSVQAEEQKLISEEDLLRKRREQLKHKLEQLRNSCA
Nuclear respiratory factor 1 (Homo sapiens), sequence (Q16656 whole entry, looked up, the tested form may be a part): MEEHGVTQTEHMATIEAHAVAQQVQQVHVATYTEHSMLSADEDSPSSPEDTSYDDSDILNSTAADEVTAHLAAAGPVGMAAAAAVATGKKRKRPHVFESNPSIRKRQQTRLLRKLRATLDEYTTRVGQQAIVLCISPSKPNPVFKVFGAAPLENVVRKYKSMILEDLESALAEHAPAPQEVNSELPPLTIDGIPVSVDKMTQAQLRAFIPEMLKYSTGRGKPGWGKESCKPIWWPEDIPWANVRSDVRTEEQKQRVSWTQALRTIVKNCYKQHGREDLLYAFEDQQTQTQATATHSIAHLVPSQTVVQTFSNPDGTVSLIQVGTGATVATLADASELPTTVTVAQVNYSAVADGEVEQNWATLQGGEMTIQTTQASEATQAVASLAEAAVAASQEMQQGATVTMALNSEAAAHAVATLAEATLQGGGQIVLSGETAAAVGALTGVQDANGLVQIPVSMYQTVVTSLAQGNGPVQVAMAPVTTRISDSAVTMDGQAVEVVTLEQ
Heat shock factor protein 1 (Homo sapiens), sequence (Q00613 whole entry, looked up): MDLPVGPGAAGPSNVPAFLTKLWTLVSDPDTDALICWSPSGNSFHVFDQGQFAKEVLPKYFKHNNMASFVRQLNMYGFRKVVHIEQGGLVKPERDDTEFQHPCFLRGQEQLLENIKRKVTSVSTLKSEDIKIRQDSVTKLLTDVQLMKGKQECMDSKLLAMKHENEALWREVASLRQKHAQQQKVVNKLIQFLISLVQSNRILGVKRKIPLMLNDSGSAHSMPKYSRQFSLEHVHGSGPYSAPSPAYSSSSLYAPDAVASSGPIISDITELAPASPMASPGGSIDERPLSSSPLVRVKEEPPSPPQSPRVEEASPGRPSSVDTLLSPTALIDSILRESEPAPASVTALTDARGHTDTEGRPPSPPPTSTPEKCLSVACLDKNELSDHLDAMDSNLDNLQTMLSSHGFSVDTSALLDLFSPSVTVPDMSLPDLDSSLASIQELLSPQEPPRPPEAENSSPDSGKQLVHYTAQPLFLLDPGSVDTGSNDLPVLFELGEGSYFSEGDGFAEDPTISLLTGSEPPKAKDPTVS
Signal transducer and activator of transcription 3 (Homo sapiens), sequence (P40763 whole entry, looked up, the tested form may be a part): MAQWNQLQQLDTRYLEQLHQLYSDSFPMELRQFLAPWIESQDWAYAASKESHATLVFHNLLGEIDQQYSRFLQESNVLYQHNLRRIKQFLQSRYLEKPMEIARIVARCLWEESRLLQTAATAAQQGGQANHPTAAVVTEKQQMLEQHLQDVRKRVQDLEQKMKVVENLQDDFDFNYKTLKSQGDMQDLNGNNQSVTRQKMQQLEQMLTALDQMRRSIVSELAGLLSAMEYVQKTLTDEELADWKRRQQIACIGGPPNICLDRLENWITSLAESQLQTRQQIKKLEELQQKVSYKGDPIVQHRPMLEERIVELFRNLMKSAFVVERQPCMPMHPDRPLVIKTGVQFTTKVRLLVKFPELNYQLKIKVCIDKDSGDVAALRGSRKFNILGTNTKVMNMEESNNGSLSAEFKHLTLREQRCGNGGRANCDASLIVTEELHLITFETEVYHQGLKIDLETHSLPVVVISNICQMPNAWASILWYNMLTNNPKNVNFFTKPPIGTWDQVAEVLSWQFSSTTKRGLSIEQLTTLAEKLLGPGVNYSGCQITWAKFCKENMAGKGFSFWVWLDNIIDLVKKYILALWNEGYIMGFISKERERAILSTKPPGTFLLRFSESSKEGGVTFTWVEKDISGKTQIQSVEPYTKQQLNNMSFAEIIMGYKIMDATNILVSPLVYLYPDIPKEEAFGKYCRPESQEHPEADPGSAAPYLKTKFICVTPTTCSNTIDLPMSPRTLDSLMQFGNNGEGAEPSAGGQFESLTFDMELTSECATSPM
Cellular tumor antigen p53 (Homo sapiens), sequence (P04637 whole entry, looked up, the tested form may be a part): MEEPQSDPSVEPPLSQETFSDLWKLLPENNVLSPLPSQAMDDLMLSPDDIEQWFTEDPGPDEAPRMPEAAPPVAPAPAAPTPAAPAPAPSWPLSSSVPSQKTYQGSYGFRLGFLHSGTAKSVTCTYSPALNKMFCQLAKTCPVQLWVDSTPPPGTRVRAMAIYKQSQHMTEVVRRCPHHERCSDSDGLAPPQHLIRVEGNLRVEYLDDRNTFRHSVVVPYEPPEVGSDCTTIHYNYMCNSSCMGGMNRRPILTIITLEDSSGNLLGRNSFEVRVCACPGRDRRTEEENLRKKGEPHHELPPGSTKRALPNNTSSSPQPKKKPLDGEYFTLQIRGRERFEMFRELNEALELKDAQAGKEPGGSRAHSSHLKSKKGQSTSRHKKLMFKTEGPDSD
Transcription factor Sp1 (Homo sapiens), sequence (P08047 whole entry, looked up): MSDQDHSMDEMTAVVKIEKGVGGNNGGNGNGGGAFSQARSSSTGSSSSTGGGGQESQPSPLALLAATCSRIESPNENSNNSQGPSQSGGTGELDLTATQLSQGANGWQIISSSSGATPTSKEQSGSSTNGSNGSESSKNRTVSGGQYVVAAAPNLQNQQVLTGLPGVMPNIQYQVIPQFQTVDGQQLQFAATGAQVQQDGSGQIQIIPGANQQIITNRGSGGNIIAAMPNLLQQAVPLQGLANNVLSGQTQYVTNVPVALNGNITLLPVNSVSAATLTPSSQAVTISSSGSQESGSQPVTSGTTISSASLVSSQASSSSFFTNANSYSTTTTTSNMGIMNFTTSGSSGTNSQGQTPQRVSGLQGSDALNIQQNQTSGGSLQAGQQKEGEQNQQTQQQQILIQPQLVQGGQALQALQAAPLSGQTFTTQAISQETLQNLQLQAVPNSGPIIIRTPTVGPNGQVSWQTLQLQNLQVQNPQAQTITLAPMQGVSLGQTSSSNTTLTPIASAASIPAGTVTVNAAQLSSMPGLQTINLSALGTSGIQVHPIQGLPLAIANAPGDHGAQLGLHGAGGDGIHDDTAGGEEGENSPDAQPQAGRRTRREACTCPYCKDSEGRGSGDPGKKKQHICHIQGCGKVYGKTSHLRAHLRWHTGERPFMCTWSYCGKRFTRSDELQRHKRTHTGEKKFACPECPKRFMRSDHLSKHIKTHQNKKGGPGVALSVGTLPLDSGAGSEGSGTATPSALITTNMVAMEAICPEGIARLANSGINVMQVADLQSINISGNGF
Transcriptional activator Myb (Homo sapiens), sequence (P10242 whole entry, looked up): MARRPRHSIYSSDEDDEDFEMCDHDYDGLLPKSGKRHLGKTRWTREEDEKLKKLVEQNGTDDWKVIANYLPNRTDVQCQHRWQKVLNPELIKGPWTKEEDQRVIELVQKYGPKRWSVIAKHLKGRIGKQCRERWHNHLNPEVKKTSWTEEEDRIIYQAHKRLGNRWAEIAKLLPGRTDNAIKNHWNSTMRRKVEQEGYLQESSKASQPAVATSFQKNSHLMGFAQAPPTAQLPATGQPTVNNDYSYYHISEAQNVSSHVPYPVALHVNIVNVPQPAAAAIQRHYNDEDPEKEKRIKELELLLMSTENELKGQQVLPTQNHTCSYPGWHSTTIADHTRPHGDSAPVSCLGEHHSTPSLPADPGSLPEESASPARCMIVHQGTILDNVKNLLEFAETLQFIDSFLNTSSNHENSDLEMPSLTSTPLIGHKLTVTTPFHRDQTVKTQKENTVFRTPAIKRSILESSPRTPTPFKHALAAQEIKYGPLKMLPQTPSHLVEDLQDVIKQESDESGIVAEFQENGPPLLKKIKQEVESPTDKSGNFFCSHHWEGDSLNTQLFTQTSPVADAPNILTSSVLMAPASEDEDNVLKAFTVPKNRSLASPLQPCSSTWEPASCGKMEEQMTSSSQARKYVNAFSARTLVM
Nuclear receptor subfamily 1 group I member 2 (Homo sapiens), sequence (O75469 whole entry, looked up, the tested form may be a part): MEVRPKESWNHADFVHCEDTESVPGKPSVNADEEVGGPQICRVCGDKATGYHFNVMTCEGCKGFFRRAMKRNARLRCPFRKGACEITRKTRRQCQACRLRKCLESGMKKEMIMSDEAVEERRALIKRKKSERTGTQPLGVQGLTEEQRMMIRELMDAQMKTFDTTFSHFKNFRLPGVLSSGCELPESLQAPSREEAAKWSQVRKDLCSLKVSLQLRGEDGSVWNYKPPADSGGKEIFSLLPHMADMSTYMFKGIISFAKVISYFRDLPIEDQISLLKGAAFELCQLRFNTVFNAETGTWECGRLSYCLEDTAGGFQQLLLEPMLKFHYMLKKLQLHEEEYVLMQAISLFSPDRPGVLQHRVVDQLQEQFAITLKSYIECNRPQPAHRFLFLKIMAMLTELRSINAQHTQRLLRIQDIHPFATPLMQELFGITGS

As to `CN(C)c1ccc(C(c2ccccc2)c2ccc(N(C)C)cc2)cc1`, the result in assay [1], in assay [2], in [3], in assay [4], in assay [5] and in assay [6] was inactive. The call in [7], in [8], in assay [9], in assay [10], in [12] and in assay [13] was inactive. For the same compound, the result in [14], in assay [15], in assay [17], in [18] and in assay [20] was inactive. For the same compound, the AC50 is 7.62 µM (active) in [11], 68.1 µM (active) in [16] and 2.06 µM (active) in assay [19].
On to `CCCCCCCCCCCCCCCCCC[N+](C)(C)C`, for which the AC50 is 45.4 µM (active) in assay [1]; 43.9 µM (active) in assay [2]; 40.7 µM (active) in [4]; 6.46 µM (active) in assay [6]; 44 µM (active) in assay [7]; 16.5 µM (active) in [9]. Moreover, the AC50 was 39.2 µM (active) in [10]; 6.1 µM (active) in assay [11]; 6.05 µM (active) in assay [12]; 16.8 µM (active) in assay [13]; 41.5 µM (active) in [15]; 4.81 µM (active) in assay [16]. In addition, the figures for the AC50 in assay [17] and in assay [19] were 6.14 µM (active) and 25 µM (active), respectively. The call in assay [3], in assay [5], in assay [8], in assay [14], in assay [18] and in assay [20] was inactive.
Regarding `CC(=O)c1nccs1`, the compound was classed as inactive in assay [1], in [2], in [3], in assay [4], in assay [5] and in assay [6]. The call in assay [7], in assay [8], in assay [9], in [10], in assay [11] and in assay [12] was inactive. In addition, the compound was classed as inactive in assay [13], in assay [14], in assay [15], in assay [16], in assay [17] and in assay [18]. Moreover, in assay [20], the result was inactive.
